Drawing on PubChem BioAssay (NCATS), this text covers outcome and viability change for ten molecules.

Molecules are shown by their SMILES. Inconclusive results are not listed. The source made the active and inactive calls. Unless noted, the call rests on the fitted dose curve; in most records, active means well fitted curve in the direction sought with a large enough effect; inconclusive means small, poorly fitted or top-dose-only effect, or another doubt; inactive means no such curve, though single readings can be large; an effect the other way counts as inactive or inconclusive.

Assay [1] concerns the target ATP-dependent 6-phosphofructokinase (Trypanosoma brucei brucei) (UniProt O15648). In words: qHTS Assay to Find Inhibitors of T. brucei phosphofructokinase: hit validation (AID 492961).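 Further: luminescence reports ADP formed as PFK phosphorylates fructose-6-phosphate with ATP; on the % scale 0 is the no-effect control and ±100 the full control effect.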 Conditions: T. brucei PFK, ADP-Glo luminescence; series mostly up to 51.4 µM. The procedure, abridged:
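Reaction: 0.1 M triethanolamine pH 8.0, 5 mM MgCl2, F6P 0.5 mM, ATP 0.1 mM, PFK 1.25 nM, 45 min RT. Read-out: ADP-Glo luminescence. Analysis: concentration-response fits, classed by r2 and efficacy.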
(In general: qHTS replaces the single test concentration by a dilution series.)

Assay [2] addresses Thioredoxin reductase 1, cytoplasmic (Rattus norvegicus) (UniProt O89049). Description: qHTS Assay for Substrates of Mammalian Selenoprotein Thioredoxin Reductase 1 (TrxR1) (AID 488772).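 Further: NADPH fluorescence in the first read after selenite addition and not the 8 min delta; 0% is about no effect; a drop in NADPH fluorescence below the no-compound background marks a TrxR1 substrate.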 The note with it: purified TrxR1, NADPH consumption substrate assay; series mostly up to 57.1 µM. In outline:
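Quantitative HTS in Tris-HCl buffer at pH 7.5 with EDTA and Tween-20, using rat TrxR1, 400 uM NADPH and 400 uM selenite (final). A fall in initial NADPH fluorescence relative to background marked substrate behaviour.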

Assay [3] shares this target. Description: qHTS Assay for Inhibitors of Mammalian Selenoprotein Thioredoxin Reductase 1 (TrxR1) (AID 488773).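 Further: drop in NADPH fluorescence over an 8 min run after selenite addition; on the % scale 0 is the no-effect control and ±100 the full control effect; nearly all actives have a fitted effect of over 40% in size.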 Conditions: purified TrxR1 enzyme activity; series mostly up to 57.1 µM. The procedure, abridged: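 Steps: enzyme (90 nM) plus NADPH (400 uM final), 5 min at ~22 deg C; compound added, 15 min; selenite (400 uM final) added; fluorescence followed for 8 min. Concentration-response curves derived from the normalized delta values.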

The target in assay [4] is M-phase phosphoprotein 8 (Homo sapiens) (UniProt Q99549). In words: qHTS Validation Assay for Inhibitors for MPP8 Chromodomain Interactions with Methylated Histone Tails (AID 488949). Further: top concentration of the series differs between compounds; on the % scale 0 is the no-effect control and ±100 the full control effect; nearly all actives have a fitted effect of over 55% in size. Conditions: AlphaScreen MPP8 binding to H3K9me3 peptide; series mostly up to 57.1 µM. In outline:
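MPP8 (50 nM) was pre-bound to 50 nM biotinylated H3(1-18)K9me3 peptide in PBS pH 7.4 with 0.01% Tween-20. Compounds were then added for 30 min at room temperature, and complex disruption was read by AlphaScreen with streptavidin donor and nickel-chelate acceptor beads.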

Assay [5] addresses Methanococcus maripaludis chaperonin (MmCpn) (UniProt Q6LX38). In words: High-Throughput Screening for Modulators of Cytosolic Chaperonin Activity: MmCpn Primary Screen (AID 488978).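 Further: 50 nM MmCpn enzyme hydrolysing 30 µM ATP at 37 °C; 0% is about no effect.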 The note with it: Purified MmCpn ATPase activity, ADP HTRF detection, 10 min; series mostly up to 76.9 µM. The procedure, abridged:
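MmCpn at 50 nM final was preincubated 5 min at RT with compound. ATP was then added at 30 uM final for 10 min at 37 C. ADP formed was detected by Transcreener HTRF (665/590 nm).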

Assay [6] concerns the target D(1A) dopamine receptor (Homo sapiens) (UniProt P21728). Description: HTS Assay for Allosteric Agonists of the Human D1 Dopamine Receptor: Primary Screen for Agonists (AID 488981). Further: 0% is about no effect. The note with it: Inducible HEK293 T-REx D1 cells, calcium-flux fluorescence, 180 s kinetic; series mostly up to 41.8 µM. In outline: (§1)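 Tetracycline-induced HEK293 T-REx cells force-coupled to calcium signalling were incubated overnight at 30 C and dye-loaded at room temperature. Calcium flux over 180 s after compound addition flagged agonists; a further 180 s read after EC20 dopamine flagged potentiators.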

The target is the same in assay [7]. In words: HTS Assay for Allosteric Agonists of the Human D1 Dopamine Receptor: Primary Screen for Potentiators (AID 488982). Further: 0% is about no effect. The note with it: HEK293 T-REx D1 inducible cells, calcium flux, kinetic fluorescence; series mostly up to 8.37 µM. The procedure, abridged: as §1
(A change in cytosolic calcium serves as a functional read-out for many receptors and channels.)

The target is the same in assay [8]. In words: HTS Assay for Allosteric Agonists of the Human D1 Dopamine Receptor: Primary Screen for Antagonists (AID 488983).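 Further: calcium flux response to an EC80 dopamine challenge measured with no-wash dye; on the % scale 0 is the no-effect control and ±100 the full control effect; nearly all actives have a fitted effect of over 65% in size.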 The note with it: D1 receptor cell assay, antagonist mode, qHTS titration; series mostly up to 41.8 µM. In outline: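 Screening of inducible HEK293 T-REx D1 cells: compound first, EC80 dopamine 180 s later, each phase read kinetically for calcium over 180 s.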

Assay [9] can be described thus: Validation screen for small molecules that induce genotoxicity in human embryonic kidney (HEK293T) cells expressing luciferase-tagged ELG1 (AID 493106). Further: 0% is about no effect. The note with it: luminescence; series mostly up to 46.1 µM. In outline: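 Reporter-gene quantitative HTS in HEK293T cells carrying luciferase-tagged ELG1, whose level climbs under genotoxic stress. Compound exposure lasts 16 hr at 37 °C before luciferase detection.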

Assay [10] addresses ATPase family AAA domain-containing protein 5 (Homo sapiens) (UniProt Q96QE3). In words: Validation screen for small molecules that inhibit ELG1-dependent DNA repair in human embryonic kidney (HEK293T) cells expressing luciferase-tagged ELG1 (AID 493107).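 Further: cells co-treated with the DNA-damaging agent 5-fluorouridine alongside compound; on the % scale 0 is the no-effect control and ±100 the full control effect; inhibitors lower the ELG1-luciferase luminescence signal; nearly all actives have a fitted effect of over 70% in size.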 Conditions: HEK293T ELG1-luciferase level, luminescence, 5-fluorouridine co-treatment, 16 h; series mostly up to 46.1 µM. In outline:
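Quantitative HTS in HEK293T cells carrying luciferase-tagged ELG1, stimulated with 5-fluorouridine alongside compound for 16 hr. Loss of luciferase signal marks inhibition of ELG1 response.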

The nature of assay [11]: Nrf2 qHTS screen for inhibitors: Validation (AID 493153; active means well fitted inhibition curve with a large enough effect in the main read-out, with a control signal flat, not every such curve was filed as active). Conditions: A549 ARE-Fluc reporter, 18-24 h; viability change: measured here: cytotoxicity max response; luciferase luminescence, at 46.1 µM (top of the series). The procedure, abridged:
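Dose-response validation uses reporter A549 cells with firefly luciferase under an antioxidant response element. Compounds stay on cells 18-24 h at 37°C, and luminescence indicates Nrf2-driven transcription.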

Assay [12] is described as follows: qHTS for Inhibitors of Cell Surface uPA Generation: Validation Assay (AID 493164).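 Further: RAW 264.7 macrophage cells exposed to compound for 18 h; 0% is about no effect.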 The note with it: mouse cells, plasminogen activation; series mostly up to 38.3 µM. The procedure, abridged:
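RAW 264.7, 4000 cells/well, o/n plating; cpd 7-pt 1:5 dilution 2.45 nM–38.3 uM final; 18 h, 37 C/5% CO2; ATP-Lite, 5 s luminescence exposure.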

Assay [13] addresses Peptidyl-prolyl cis-trans isomerase NIMA-interacting 1 (Homo sapiens) (UniProt Q13526). In words: qHTS Validation Assay to Find Inhibitors of Pin1 (AID 504536; active means well fitted inhibition curve with a large enough effect in the polarisation, with a control signal flat, not every such curve was filed as active; the % refers to the polarisation;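 further: 0% = full Pin1 enzyme wells and -100% = no-enzyme wells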). Conditions: Pin1 fluorescence polarization peptide binding assay; series mostly up to 57.5 µM. The procedure, abridged: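 Fluorescence polarization competition: compounds (titration) displace HiFluor-488-labeled Pin1-1b peptide from Pin1 (0.3 uM final) in pH 7.5 HEPES buffer with DTT, 10 min at room temperature; %Activity normalized to no-enzyme wells, curves fitted.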

In assay [14] the target is Phosphoglycerate kinase, glycosomal (Trypanosoma brucei brucei) (UniProt P07378). In words: qHTS Validation Assay to Find Inhibitors of Phosphoglycerate Kinase (AID 504547).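 Further: control wells lack PGK and mark full inhibition.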 Conditions: enzymatic PGK inhibition, coupled luminescence read-out; series mostly up to 57.5 µM. The procedure, abridged:
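Substrate/PGK mix plus compound; reaction started with GAPDH (100nM final) to form 1,3-BPG; 60 min RT; Kinase-Glo Plus 10 min; luminescence. TEA 100mM pH 7.6, MgCl2 5mM, Tween-20 0.01%.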

Assay [15] concerns the target Flap endonuclease 1 (Homo sapiens) (UniProt P39748). Description: qHTS Validation Assay for the Inhibitors of Human Flap endonuclease 1 (FEN1) (AID 488816). Further: on the % scale 0 is the no-effect control and ±100 the full control effect. Conditions: FEN1 nuclease activity, fluorogenic DNA substrate; series mostly up to 57.1 µM. In outline: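 FEN1, dispensed as a 10 nM reagent, was preincubated with pin-transferred compounds for 15 min at room temperature before substrate was added (50 nM final). Plates were read at 0 and 15 min, and a four-parameter Hill equation was fitted to the concentration-response data.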

The target of assay [16] is Chromobox protein homolog 1 (Homo sapiens) (UniProt P83916). Description: qHTS Validation Assay for Inhibitors of HP1-beta Chromodomain Interactions with Methylated Histone Tails (AID 488953).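 Further: loss of AlphaScreen luminescence from HP1-beta binding biotinylated H3K9me3 peptide; on the % scale 0 is the no-effect control and ±100 the full control effect; nearly all actives have a fitted effect of over 50% in size.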 The note with it: HP1-beta chromodomain / methylated histone peptide binding assay; series mostly up to 114 µM. The procedure, abridged:
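Measured as loss of AlphaScreen luminescence from streptavidin donor and nickel acceptor beads (10 ug/mL final) bridging HP1-beta and biotin-H3(1-18)K9me3, each 50 nM. Compounds met the preassembled complex for 30 min at RT.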

In assay [17] the target is Transient receptor potential cation channel subfamily V member 1 (Homo sapiens) (UniProt Q8NER1). Description: HTS Assay for Compounds that Act as Enhancers of the Vanilloid Receptor 1 (AID 488979). Further: 0% is about no effect. The note with it: TRPV1-expressing cells, enhancer of channel activity, stimulated with capsaicin at EC20; series mostly up to 41.7 µM. In outline: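 TRPV1-expressing cells loaded with Fluo-8 calcium dye; compounds added and calcium influx read kinetically for 3 min (agonist phase), then capsaicin at EC20 added and read 2 min more for enhancement. Fluorescence ex 480/em 520 nm.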

For assay [18], the target named is Thyrotropin receptor (Homo sapiens) (UniProt P16473). In words: qHTS Assay for Antagonists of the Thyroid Stimulating Hormone Receptor (AID 488980). Further: 0% is about no effect. Conditions: TSHR-expressing cells, cAMP antagonist read-out; series mostly up to 57.5 µM. The procedure, abridged: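 TSHR-transfected HEK293 cells (2000/well) in HEPES-buffered HBSS with 70 uM RO 20-1724 were stimulated with 4 nM TSH (EC80, final) in the presence of compound. cAMP was measured by HTRF competition after lysis and 30 min at RT.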

For assay [19], the target named is Galactokinase (Homo sapiens) (UniProt P51570). Description: qHTS Validation Assay for Inhibitors of Human Galactokinase (GALK) (AID 493189). Further: 0% is about no effect. Conditions: purified human GALK enzyme activity, qHTS 7-point titration; series mostly up to 57.5 µM. In outline:
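GALK (5 nM) with 35 uM ATP and 100 uM galactose in HEPES pH 8.0 with MgCl2, NaCl, DTT and BSA. Reaction ran 1 h at room temperature. Residual ATP read by Kinase-Glo Plus luminescence.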

Assay [20] in a line: Validation screen for small molecules that induce DNA re-replication in SW480 colon adenocarcinoma cells (AID 504364). Further: 0% is about no effect. The note with it: DNA re-replication phenotype (high-content imaging); series mostly up to 46.1 µM. In outline: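 Cells are treated 48 hr with test compound, stained 40 min with Hoechst at 37 C, and scanned for nuclear fluorescence; compounds inducing re-replication increase nuclei with elevated intensity.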

D(1A) dopamine receptor (Homo sapiens), sequence (P21728 whole entry, looked up): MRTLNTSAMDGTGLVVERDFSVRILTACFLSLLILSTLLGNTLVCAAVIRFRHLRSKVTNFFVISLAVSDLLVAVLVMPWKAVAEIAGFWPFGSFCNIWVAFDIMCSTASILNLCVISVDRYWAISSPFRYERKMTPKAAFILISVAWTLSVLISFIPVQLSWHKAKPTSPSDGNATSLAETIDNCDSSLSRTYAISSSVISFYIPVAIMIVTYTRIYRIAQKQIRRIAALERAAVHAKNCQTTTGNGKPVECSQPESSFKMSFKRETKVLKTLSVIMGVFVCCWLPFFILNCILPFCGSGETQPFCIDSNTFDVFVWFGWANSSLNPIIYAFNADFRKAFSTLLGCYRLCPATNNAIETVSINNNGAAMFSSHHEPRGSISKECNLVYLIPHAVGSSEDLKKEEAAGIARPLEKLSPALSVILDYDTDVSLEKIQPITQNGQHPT
Phosphoglycerate kinase, glycosomal (Trypanosoma brucei brucei), sequence (P07378 whole entry, looked up): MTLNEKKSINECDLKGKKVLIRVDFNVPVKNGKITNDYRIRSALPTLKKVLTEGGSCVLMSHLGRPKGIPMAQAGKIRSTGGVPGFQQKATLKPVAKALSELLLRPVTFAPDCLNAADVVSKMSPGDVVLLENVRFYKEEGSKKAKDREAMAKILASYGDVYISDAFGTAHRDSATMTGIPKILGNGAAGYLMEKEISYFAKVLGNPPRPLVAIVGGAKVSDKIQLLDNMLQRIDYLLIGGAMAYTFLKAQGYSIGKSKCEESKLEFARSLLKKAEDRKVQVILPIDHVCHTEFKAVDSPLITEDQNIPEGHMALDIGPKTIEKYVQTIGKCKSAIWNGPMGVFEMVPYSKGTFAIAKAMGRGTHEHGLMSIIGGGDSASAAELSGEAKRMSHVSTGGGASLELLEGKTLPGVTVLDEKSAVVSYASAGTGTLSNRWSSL
ATPase family AAA domain-containing protein 5 (Homo sapiens), sequence (Q96QE3 whole entry, looked up, the tested form may be a part): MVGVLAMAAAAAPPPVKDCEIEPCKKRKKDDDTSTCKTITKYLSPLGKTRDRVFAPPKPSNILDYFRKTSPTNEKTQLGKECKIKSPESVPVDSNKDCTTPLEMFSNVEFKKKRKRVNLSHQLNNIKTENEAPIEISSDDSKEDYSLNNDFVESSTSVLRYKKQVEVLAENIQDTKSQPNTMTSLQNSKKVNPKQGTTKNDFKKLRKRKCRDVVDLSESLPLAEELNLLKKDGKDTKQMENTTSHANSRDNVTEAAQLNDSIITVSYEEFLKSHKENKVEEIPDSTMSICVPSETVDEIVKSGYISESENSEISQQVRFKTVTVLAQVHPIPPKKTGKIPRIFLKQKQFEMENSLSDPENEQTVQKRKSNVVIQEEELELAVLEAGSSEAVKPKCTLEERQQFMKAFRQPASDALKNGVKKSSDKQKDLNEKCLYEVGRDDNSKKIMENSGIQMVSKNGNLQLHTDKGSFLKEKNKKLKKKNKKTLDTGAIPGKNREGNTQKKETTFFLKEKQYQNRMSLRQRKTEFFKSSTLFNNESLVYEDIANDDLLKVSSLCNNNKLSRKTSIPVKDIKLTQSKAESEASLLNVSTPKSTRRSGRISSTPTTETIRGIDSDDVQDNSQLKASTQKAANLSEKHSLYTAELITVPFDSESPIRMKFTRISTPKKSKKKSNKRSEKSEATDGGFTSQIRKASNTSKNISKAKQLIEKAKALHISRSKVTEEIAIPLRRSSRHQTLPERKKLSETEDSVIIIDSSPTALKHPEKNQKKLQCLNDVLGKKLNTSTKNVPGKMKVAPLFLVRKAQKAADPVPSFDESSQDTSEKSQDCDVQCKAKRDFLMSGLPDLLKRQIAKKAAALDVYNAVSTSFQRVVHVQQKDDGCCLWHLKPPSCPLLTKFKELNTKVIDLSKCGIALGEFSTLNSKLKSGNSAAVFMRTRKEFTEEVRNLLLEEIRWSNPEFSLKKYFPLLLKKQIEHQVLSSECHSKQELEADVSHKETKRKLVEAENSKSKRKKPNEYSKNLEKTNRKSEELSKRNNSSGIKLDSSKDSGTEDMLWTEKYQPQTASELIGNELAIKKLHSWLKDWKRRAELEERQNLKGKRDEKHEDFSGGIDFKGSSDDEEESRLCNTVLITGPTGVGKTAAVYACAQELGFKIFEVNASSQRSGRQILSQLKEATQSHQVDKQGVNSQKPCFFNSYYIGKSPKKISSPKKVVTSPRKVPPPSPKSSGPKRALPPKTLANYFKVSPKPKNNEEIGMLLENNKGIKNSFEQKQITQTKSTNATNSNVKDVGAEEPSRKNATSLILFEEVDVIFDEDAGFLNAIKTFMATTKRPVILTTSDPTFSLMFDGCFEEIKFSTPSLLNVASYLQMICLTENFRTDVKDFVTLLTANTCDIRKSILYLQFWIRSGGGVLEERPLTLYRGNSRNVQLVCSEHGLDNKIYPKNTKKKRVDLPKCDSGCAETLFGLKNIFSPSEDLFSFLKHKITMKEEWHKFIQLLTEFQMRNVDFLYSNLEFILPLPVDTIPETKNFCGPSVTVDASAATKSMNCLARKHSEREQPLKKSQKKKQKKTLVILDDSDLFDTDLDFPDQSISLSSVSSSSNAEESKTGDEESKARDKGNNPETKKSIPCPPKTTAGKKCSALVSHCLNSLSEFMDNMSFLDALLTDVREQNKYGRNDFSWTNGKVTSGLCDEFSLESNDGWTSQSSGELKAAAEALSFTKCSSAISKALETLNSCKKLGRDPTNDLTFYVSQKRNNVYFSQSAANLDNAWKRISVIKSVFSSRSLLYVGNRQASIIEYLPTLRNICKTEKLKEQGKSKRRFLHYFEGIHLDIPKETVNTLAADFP
ATP-dependent 6-phosphofructokinase (Trypanosoma brucei brucei), sequence (O15648 whole entry, looked up): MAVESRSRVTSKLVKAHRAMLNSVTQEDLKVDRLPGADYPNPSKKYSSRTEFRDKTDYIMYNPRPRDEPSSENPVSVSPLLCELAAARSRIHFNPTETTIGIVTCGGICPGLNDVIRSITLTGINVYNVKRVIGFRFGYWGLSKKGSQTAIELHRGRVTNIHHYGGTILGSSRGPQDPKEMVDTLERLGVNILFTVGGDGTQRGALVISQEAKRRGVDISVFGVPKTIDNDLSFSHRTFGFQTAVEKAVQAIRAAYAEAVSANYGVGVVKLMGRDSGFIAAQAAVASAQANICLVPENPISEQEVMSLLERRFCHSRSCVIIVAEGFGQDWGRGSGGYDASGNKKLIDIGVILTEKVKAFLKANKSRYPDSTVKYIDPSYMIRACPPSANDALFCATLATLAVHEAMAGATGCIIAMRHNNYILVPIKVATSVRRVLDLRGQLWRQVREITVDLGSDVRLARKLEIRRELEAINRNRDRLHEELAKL
Peptidyl-prolyl cis-trans isomerase NIMA-interacting 1 (Homo sapiens), sequence (Q13526 whole entry, looked up): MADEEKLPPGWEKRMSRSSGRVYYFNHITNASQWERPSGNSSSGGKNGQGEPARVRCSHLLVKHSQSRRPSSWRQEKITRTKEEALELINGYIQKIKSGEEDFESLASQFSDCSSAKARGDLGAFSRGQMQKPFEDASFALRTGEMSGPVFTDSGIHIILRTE
Methanococcus maripaludis chaperonin (MmCpn), sequence (Q6LX38 1-543): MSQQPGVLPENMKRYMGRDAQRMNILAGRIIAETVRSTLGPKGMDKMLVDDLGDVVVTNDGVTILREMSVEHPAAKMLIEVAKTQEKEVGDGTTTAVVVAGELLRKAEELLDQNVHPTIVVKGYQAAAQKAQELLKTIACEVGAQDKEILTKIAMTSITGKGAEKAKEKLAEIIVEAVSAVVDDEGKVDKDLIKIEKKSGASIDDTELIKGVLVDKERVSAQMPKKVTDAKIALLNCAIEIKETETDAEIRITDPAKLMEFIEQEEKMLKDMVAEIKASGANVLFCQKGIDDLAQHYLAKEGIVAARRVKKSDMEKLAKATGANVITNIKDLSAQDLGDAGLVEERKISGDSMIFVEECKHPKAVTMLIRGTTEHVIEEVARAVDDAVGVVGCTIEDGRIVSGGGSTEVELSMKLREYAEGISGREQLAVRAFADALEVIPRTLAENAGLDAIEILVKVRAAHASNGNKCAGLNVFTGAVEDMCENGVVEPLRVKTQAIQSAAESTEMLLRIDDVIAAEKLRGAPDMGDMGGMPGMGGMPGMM
M-phase phosphoprotein 8 (Homo sapiens), sequence (Q99549 whole entry, looked up): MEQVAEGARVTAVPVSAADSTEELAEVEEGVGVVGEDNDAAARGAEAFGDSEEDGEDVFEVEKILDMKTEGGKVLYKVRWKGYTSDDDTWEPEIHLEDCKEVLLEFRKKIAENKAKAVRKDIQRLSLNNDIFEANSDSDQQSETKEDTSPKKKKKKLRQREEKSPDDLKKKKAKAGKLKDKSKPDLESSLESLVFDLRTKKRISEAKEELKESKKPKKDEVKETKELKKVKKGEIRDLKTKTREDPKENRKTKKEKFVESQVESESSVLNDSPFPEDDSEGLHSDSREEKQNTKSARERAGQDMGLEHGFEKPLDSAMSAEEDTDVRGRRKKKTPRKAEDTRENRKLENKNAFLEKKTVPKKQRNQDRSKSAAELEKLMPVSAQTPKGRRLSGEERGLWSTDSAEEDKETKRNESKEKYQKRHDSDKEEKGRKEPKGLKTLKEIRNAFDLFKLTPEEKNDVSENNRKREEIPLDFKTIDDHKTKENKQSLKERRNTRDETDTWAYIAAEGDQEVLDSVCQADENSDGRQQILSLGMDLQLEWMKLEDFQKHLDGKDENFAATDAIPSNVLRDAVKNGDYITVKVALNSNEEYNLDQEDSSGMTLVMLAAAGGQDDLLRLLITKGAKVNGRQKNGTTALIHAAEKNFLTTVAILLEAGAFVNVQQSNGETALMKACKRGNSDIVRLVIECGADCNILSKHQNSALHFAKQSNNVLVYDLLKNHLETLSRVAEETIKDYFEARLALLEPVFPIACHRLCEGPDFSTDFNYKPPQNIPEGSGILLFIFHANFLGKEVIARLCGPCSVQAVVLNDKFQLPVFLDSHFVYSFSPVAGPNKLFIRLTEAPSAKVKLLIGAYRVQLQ
Chromobox protein homolog 1 (Homo sapiens), sequence (P83916 whole entry, looked up): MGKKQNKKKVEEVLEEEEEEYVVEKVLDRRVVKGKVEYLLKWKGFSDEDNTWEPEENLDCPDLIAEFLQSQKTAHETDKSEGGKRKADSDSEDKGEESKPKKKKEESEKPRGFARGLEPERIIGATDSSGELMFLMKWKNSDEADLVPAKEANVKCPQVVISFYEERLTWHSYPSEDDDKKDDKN

Turning to `CCC(C(=O)O)C1CCC(C)C(C(C)C(O)C(C)C(=O)C(CC)C2OC3(C=CC(O)[C@@]4(CC[C@](C)(C5CC[C@@](O)(CC)C(C)O5)O4)O3)C(C)CC2C)O1` (stereo partly specified), the result in assay [1] was inactive.

With `COc1ccc2c(c1OC)C(=O)OC2[C@H]1c2c(cc3c(c2OC)OCO3)CCN1C` (stereo partly specified), in [1], the molecule was called inactive.

For the molecule `CN[C@H](CC(C)C)C(=O)N[C@H]1C(=O)N[C@@H](CC(N)=O)C(=O)N[C@@H]2C(=O)N[C@H]3C(=O)N[C@H](C(=O)N[C@H](C(=O)O)c4cc(O)cc(O)c4-c4cc3ccc4O)[C@H](O)c3ccc(c(Cl)c3)Oc3cc2cc(c3O[C@@H]2O[C@H](CO)[C@@H](O)[C@H](O)[C@@H]2O[C@H]2C[C@](C)(N)[C@H](O)[C@H](C)O2)Oc2ccc(cc2Cl)[C@H]1O`, the molecule was called inactive in assay [2], in assay [3], in [4], in assay [5], in assay [6] and in [7]. In addition, the molecule was classed as inactive in assay [8], in assay [9], in [10], in assay [11], in assay [12] and in assay [13]. Moreover, the result in [14] was inactive. In assay [11], the viability change is -4.03%.

In the case of `O=c1[nH]c(=O)n([C@H]2C[C@@H](O)[C@@H](CO)O2)cc1C=CBr`, the molecule was classed as inactive in assay [2], in [3], in assay [15], in assay [4], in assay [16] and in assay [5]. The result in assay [6], in assay [7], in assay [8], in assay [9], in [10] and in [11] was inactive. In addition, the molecule was called inactive in [12], in assay [13] and in assay [14]. Besides, in assay [11], the viability change was 1.21%.

Take `COc1ccc2cc([S+]([O-])Cc3ncc(C)c(OC)c3C)nc2c1`: the call in [2], in assay [3], in [15], in [16], in assay [5] and in [6] was inactive. Also, the outcome in assay [7], in assay [8], in assay [9], in [10], in [11] and in assay [12] was inactive. Also, the molecule was called inactive in assay [13] and in assay [14]. Further, the viability change in assay [11] is -3.22%.

With `CCCCCCCCCCCC(CC1OC(=O)C1CCCCCC)OC(=O)C(CC(C)C)NC=O` (stereo unspecified), in assay [1], the outcome was inactive.

As to `OCC(O)C(O)C(O)CO` (stereo unspecified), the outcome in assay [1] was inactive.

On to `COc1ccc([C@@H]2CNC(=O)C2)cc1OC1CCCC1`, for which the molecule was classed as inactive in assay [1].

Consider `N=c1ccn2c(n1)O[C@H]1[C@@H](O)[C@@H](CO)O[C@H]12`, for which the call in assay [4], in assay [17], in [18], in [19] and in assay [20] was inactive.

With `Nc1nc2c(c(=O)[nH]1)N(C=O)[C@H](CNc1ccc(C(=O)N[C@@H](CCC(=O)O)C(=O)O)cc1)CN2`, the outcome in assay [1] was inactive.
